According to PubChem BioAssay (NCATS):
Several values for one entry are separate records, joined by “and”; a condition that tells them apart may be missing. Equal values may be shown once. Results filed as inconclusive are left out. Unmarked numbers belong to inactive results. Activity calls are given as the source filed them. Calls follow the shape of the dose curve; as a rule, active = well fitted curve in the direction sought with a large enough effect; inconclusive = small, poorly fitted or top-dose-only effect, or another doubt; inactive = no such curve, though single readings can be large; an effect the other way counts as inactive or inconclusive.

Legend:
[1] = target: Cellular tumor antigen p53 (Homo sapiens) (UniProt P04637); test: Primary qHTS for small molecule compounds that upregulate eGFP-tagged delta133p53alpha (in N-terminal) cells. (AID 2060322); details: NCI-H358 eGFP-delta133p53alpha fluorescence, 24 h; activation: stronger effect = higher value; also: nearly all actives have a fitted effect of over 75% in size;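 as to activation: cells pre-induced with doxycycline then dosed without doxycycline; 0% = DMSO vehicle and 100% = reference activator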
Sequence of Cellular tumor antigen p53 (Homo sapiens) (P04637 whole entry, looked up): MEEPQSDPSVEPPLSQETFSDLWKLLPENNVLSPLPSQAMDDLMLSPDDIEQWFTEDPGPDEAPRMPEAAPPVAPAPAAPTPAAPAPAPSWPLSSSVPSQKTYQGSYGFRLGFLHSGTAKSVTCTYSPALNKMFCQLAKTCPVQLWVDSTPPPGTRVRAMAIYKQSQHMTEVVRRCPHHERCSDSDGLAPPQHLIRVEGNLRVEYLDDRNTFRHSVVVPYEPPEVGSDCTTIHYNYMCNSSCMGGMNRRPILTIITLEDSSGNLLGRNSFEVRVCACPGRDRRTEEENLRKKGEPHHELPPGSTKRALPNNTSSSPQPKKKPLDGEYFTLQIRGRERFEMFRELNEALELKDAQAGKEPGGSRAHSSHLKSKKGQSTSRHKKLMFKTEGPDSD
How it was run: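 NCI-H358 cells pre-induced 24 h with 10 ng/ml doxycycline for eGFP-delta133p53alpha, plated dox-free and exposed 24 h at 37C to titrated compounds. Fixed, Hoechst-stained; gated GFP peak intensity by laser scanning cytometry, normalized to DMSO (0%) and 57.5 uM 5-azacytidine (100%).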

[2] = BET inhibitor-based combinations targeting novel dependencies in MECOM-rearranged (r) AML: OCI-AML3 cell line (AID 2202232); details: CellTiter-Glo luminescence, 48 h; Potency: OCI-AML3 viability; series mostly up to 46 µM; also: nearly all actives have a fitted effect of over 35% in size
How it was run: (§1)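 A 48 hr incubation preceded viability reading by CellTiter-Glo, with 15 min room-temperature development. Dose series had 11 points; normalization used DMSO and empty wells; AUC was computed and mean-centered per line as Z-AUC.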

[3] = BET inhibitor-based combinations targeting novel dependencies in MECOM-rearranged (r) AML: MV-4-11 cell line (AID 2202233); details: MV-4-11 AML viability, CellTiter-Glo luminescence, 48 h; series mostly up to 46 µM; also: nearly all actives have a fitted effect of over 45% in size
How it was run: (§2)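 Each compound is tested in an 11-point concentration series against 500 seeded cells/well for 48 hr. The luminescent viability signal is normalized to DMSO and blank wells, then reduced to AUC and a cell-line-centred Z-AUC.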

[4] = BET inhibitor-based combinations targeting novel dependencies in MECOM-rearranged (r) AML: HNT-34 cell line (AID 2202234); details: HNT-34 AML viability, CellTiter-Glo luminescence, 48 h; series mostly up to 46 µM; also: nearly all actives have a fitted effect of over 35% in size
How it was run: as §2

[5] = BET inhibitor-based combinations targeting novel dependencies in MECOM-rearranged (r) AML: UCSD-AML1 cell line (AID 2202235); details: UCSD-AML1 AML cells viability, CellTiter-Glo, 48 h; series mostly up to 46 µM; also: nearly all actives have a fitted effect of over 40% in size
How it was run: as §2

[6] = BET inhibitor-based combinations targeting novel dependencies in MECOM-rearranged (r) AML: AML-191 cell line (AID 2202236; also: nearly all actives have a fitted effect of over 35% in size); details: AML-191 viability, CellTiter-Glo luminescence, 48 h; series mostly up to 46 µM
How it was run: as §1

[7] = BET inhibitor-based combinations targeting novel dependencies in MECOM-rearranged (r) AML: AML-194 cell line (AID 2202237; also: nearly all actives have a fitted effect of over 40% in size); details: AML-194 (MECOM-r AML) viability, CellTiter-Glo, 48 h; series mostly up to 46 µM
How it was run: as §1
Potency is read from the fitted curve at half-maximal effect.

Structure (SMILES)	activation [1]	Potency [2]	Potency [3]	Potency [4]	Potency [5]	Potency [6]	Potency [7]	Potency [1]
Cc1ccc(S(=O)(=O)Nc2nc3ccccc3nc2Nc2ccc3nsnc3c2)cc1	6.55%	inactive	inactive	inactive	inactive	inactive	inactive	–
N#Cc1ccnc(Nc2cc(C3CCN(C4COC4)CC3)cc(N3CCC(F)(F)C3)n2)c1	–	8.33 µM (active)	0.235 µM (active)	0.833 µM (active)	2950 nM (active)	2.95 µM (active)	4.17 µM (active)	27.2 µM (active)
Cc1[nH]nc2ccc(-c3cncc(OC[C@@H](N)Cc4ccccc4)c3)cc12	–	1.18 µM (active)	0.132 µM (active)	0.662 µM (active)	468 nM (active)	–	1.18 µM (active)	21.7 µM (active)
COC(=O)C1=C(C)NC(C)=C(C(=O)OCCN2CCN(C(c3ccccc3)c3ccccc3)CC2)C1c1cccc([N+](=O)[O-])c1 (stereo not given)	-17.6%	20.9 µM (active)	18.6 µM (active)	23.5 µM (active)	inactive	26.3 µM (active)	–	–
N#Cc1c(NC(=O)c2cccc3ccccc23)sc2c1CCCC2	–	0.332 µM (active)	0.372 µM (active)	0.372 µM (active)	332 nM (active)	0.296 µM (active)	0.332 µM (active)	13.7 µM (active)
COc1ccc(-c2ccc3c(N4CCOCC4)nc(N4C[C@@H](C)O[C@@H](C)C4)nc3n2)cc1CO	–	1.18 µM (active)	1.05 µM (active)	0.934 µM (active)	–	–	–	21.7 µM (active)
CN(C)S(=O)(=O)c1ccc2c(c1)C(=Cc1cc3c([nH]1)CCCC3)C(=O)N2	–	5.9 µM (active)	2.09 µM (active)	–	–	–	–	1.37 µM (active)
C[C@H](NC(=O)[C@@H](O)c1cc(F)cc(F)c1)C(=O)N[C@@H]1C(=O)N(C)c2ccccc2-c2ccccc21	10.4%	inactive	inactive	inactive	inactive	–	inactive	–
Cc1c(C)c2c(c(C)c1O)CCC(C)(COc1ccc(CC3SC(=O)NC3=O)cc1)O2 (stereo not given)	-7.34%	inactive	inactive	18.6 µM (active)	inactive	inactive	inactive	–
CCCCCCOC(=O)NC(=N)c1ccc(NCc2nc3cc(C(=O)N(CCC(=O)OCC)c4ccccn4)ccc3n2C)cc1	-36.8%	8.33 µM (active)	8.33 µM (active)	–	–	–	–	–
OCCN1C[C@H](O)[C@@H](O)[C@H](O)[C@H]1CO	-10.9%	inactive	inactive	inactive	inactive	inactive	inactive	–
CSc1cccc(Nc2ncc3cc(-c4c(Cl)cccc4Cl)c(=O)n(C)c3n2)c1	-0.477%	inactive	1.86 µM (active)	–	–	–	–	–
NC(=O)N1CCC(CC(=O)N2CCC([C@H]3c4ncc(Br)cc4CCc4cc(Cl)cc(Br)c43)CC2)CC1	7.44%	1.18 µM (active)	16.6 µM (active)	–	3720 nM (active)	–	–	–
COc1cccc2c1C(=O)c1c(O)c3c(c(O)c1C2=O)C[C@@](O)(C(=O)CO)C[C@@H]3O[C@H]1C[C@H](N)[C@H](OC2CCCCO2)[C@H](C)O1 (stereo not given in full)	3.12%	0.186 µM (active)	18.6 nM (active) and 74.2 nM (active)	332 nM (active) and 235 nM (active)	209 nM (active) and 263 nM (active)	118 nM (active) and 372 nM (active)	332 nM (active) and 296 nM (active)	–
COc1cc(NC(=O)c2ccc(-c3ccc(Cl)cc3)o2)cc(OC)c1	1.2%	inactive	inactive	inactive	–	inactive	inactive	–
NS(=O)(=O)c1ccc(NC2=CC(=O)c3ccccc3C2=O)cc1	4.73%	5.25 µM (active)	0.833 µM (active)	–	inactive	4.68 µM (active)	inactive	–
CCOC(=O)N1c2ccc(C(F)(F)F)cc2[C@@H](N(Cc2cc(C(F)(F)F)cc(C(F)(F)F)c2)C(=O)OC)C[C@H]1CC	-8.39%	4.68 µM (active)	–	inactive	inactive	inactive	inactive	–
O=C(O)Cc1cccc(OCCCN(Cc2cccc(C(F)(F)F)c2Cl)CC(c2ccccc2)c2ccccc2)c1	4.75%	–	20.9 µM (active)	–	–	–	–	–
COc1cc2c(cc1Cc1cccc(Cl)c1F)c(=O)c(C(=O)O)cn2[C@H](CO)C(C)C	-15%	16.6 µM (active)	–	3.72 µM (active)	–	9.34 µM (active)	8.33 µM (active)	–
COc1ccc2nc3cc(Cl)ccc3c(Nc3cc(CN4CCCC4)c(O)c(CN4CCCC4)c3)c2n1	55.3%	7.42 µM (active)	–	11.8 µM (active)	8330 nM (active)	10.5 µM (active)	10.5 µM (active)	–
C#Cc1cccc(Nc2ncnc3cc(OCCOC)c(OCCO)cc23)c1	34%	–	2.63 µM (active)	2.63 µM (active)	13200 nM (active)	16.6 µM (active)	–	–
NC(=O)[C@@H](CCC(F)(F)F)N(Cc1ccc(-c2ncon2)cc1F)S(=O)(=O)c1ccc(Cl)cc1	12.6%	inactive	–	–	inactive	–	inactive	–

Structure (SMILES)	activation [1]	Potency [2]	Potency [3]	Potency [4]	Potency [5]	Potency [6]	Potency [7]	Potency [1]
COc1ccc(-c2ccc3cc(C(=O)O)ccc3c2)cc1C12CC3CC(CC(C3)C1)C2	-14.2% and 5.04%	0.0033 µM (active)	–	inactive	inactive	inactive	inactive	–
O=C(O)c1ccc2cc(-c3ccc(O)c(C45CC6CC(CC(C6)C4)C5)c3)ccc2c1	-20.4%	0.525 µM (active)	–	1.05 µM (active)	934 nM (active)	0.934 µM (active)	1.05 µM (active)	–
OC1CCC(Nc2ncc3nc(Nc4c(F)cc(F)cc4F)n([C@@H]4CCOC4)c3n2)CC1 (stereo not given in full)	52.2%	18.6 µM (active)	20.9 µM (active)	–	inactive	16.6 µM (active)	–	–
Nc1ncnc2c1ncn2[C@@H]1O[C@H](CO)[C@@H](O)[C@@H]1O	23.2%	inactive	inactive	–	–	inactive	inactive	–
CCCCCCNC(=O)n1cc(F)c(=O)[nH]c1=O	-29.9% and -7.59%	1.86 µM (active)	–	–	7420 nM (active)	–	–	–
COc1ccc(-c2cc(=O)c3c(O)cc(O)cc3o2)cc1O	29.3%	–	5.25 µM (active)	–	–	–	–	–
O=c1c(O)c(-c2ccc(O)c(O)c2)oc2cc(O)ccc12	-6.9%	–	2.63 µM (active)	–	–	–	–	–
Nc1nc(=O)n([C@H]2C[C@H](O)[C@@H](CO)O2)cc1F	-4.59%	0.132 µM (active)	–	–	–	0.186 µM (active)	0.742 µM (active)	–
OC[C@H](Cc1ccccc1)Nc1nc(Oc2ccc3c(c2)CCC3)nc2c1ncn2Cc1ccc(-c2ccccc2)cc1	-44.8%	8.33 µM (active)	–	7.42 µM (active)	–	–	–	–
CC(=O)Oc1ccccc1C(=O)Nc1ncc([N+](=O)[O-])s1	-2.09% and 33.3%	18.6 µM (active)	–	–	–	20.9 µM (active)	–	–
CC[C@@]1([C@@H]2O[C@@H]([C@H]3O[C@@](O)(CO)[C@H](C)C[C@H]3C)C[C@H]2C)CC[C@H]([C@]2(C)CC[C@]3(C[C@H](O)[C@@H](C)[C@@H]([C@@H](C)[C@@H](OC)[C@H](C)C(=O)O)O3)O2)O1	7.91%	–	0.574 µM (active)	0.0811 µM (active)	288 nM (active)	–	–	–
CC[C@@H]1C(=O)N(C)c2cnc(Nc3ccc(C(=O)NC4CCN(C)CC4)cc3OC)nc2N1C1CCCC1	7.53%	0.0525 µM (active)	0.105 µM (active)	–	105 nM (active)	0.166 µM (active)	0.332 µM (active)	–
CC(C)c1ccccc1Cc1cc(C(=O)Nc2ccc(S(=O)(=O)c3ccccc3C(C)(C)C)cc2)c(O)c(O)c1O	-33%	4.68 µM (active)	10.5 µM (active)	–	10500 nM (active)	9.34 µM (active)	10.5 µM (active)	–
CCc1nc(N)nc(N)c1-c1ccc(Cl)cc1	-15.9% and -12.3%	–	14.8 µM (active)	inactive	inactive	–	–	–
CO[C@@H](C(=O)N1Cc2[nH]nc(NC(=O)c3ccc(N4CCN(C)CC4)cc3)c2C1)c1ccccc1	20.9%	1.86 µM (active)	–	–	148 nM (active)	–	–	–
COc1cccc2c1CCCC2CCCN1CCN(C2CCCCC2)CC1 (stereo not given)	0.872%	11.8 µM (active)	–	–	–	5.9 µM (active)	inactive	–
O=c1cc(-c2ccccc2)oc2cc(O)c(O)c(O)c12	-1.25%	7.42 µM (active)	–	–	–	18.6 µM (active)	–	–
Cn1c(Nc2ccc(C(F)(F)F)cc2)nc2cc(Oc3ccnc(-c4ncc(C(F)(F)F)[nH]4)c3)ccc21	0.151%	2.95 µM (active)	–	0.332 µM (active)	833 nM (active)	0.833 µM (active)	–	–
CN1CCC(=C2c3ccccc3CCc3sccc32)CC1	-15.1% and 66.1%	–	33.2 µM (active)	–	–	–	–	–
CCN(CC)CCCCNc1nc2cc(Cl)c(Cl)cc2nc1-c1ccc(-c2cccs2)s1	–	20.9 µM (active)	–	–	–	26.3 µM (active)	–	6.85 µM (active)
COc1ccc(Nc2cc(-c3cnc(N)nc3)nc(N3CCOCC3)n2)cn1	24.5%	–	5.25 µM (active)	–	–	–	–	–
O=C1NC(=O)C(c2c[nH]c3ccccc23)=C1c1c[nH]c2ccccc12	–	–	2.63 µM (active)	–	–	–	–	27.3 µM (active)
